KCNQ2 pot: enhances the rat KCNQ2 potassium channel; B-score at 10 µM; 310,000 tested, 0.54% active; AID 2239; CHO-K1 KCNQ2, FluxOR thallium flux fluorescence; stronger effect = higher value;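 active = fluorescence ratio B-score at least 3 SD of library B-scores, with initial fluorescence B-score within 3 of them, cut at about 5.3 in these data; same plate scores as AID 2156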;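 note: B-score of peak minus minimum over baseline fluorescence ratio after K+ and Tl+ stimulus; positive B-score means potentiation of KCNQ2 with more thallium influx and brighter signal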
KCNQ2 inh: blocks the rat KCNQ2 potassium channel. CHO-K1 KCNQ2, FluxOR thallium flux, 20 min; stronger effect = lower value. B-score at 10 µM. 310,000 tested, 1.1% active. AID 2156;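 active = fluorescence ratio B-score at most minus 3 library SDs, with starting brightness B-score within 2 library SDs, cut at about -5.5 in these data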
KCNQ2 block conf: rat KCNQ2 channel inhibition, confirmatory screen. shares compounds with KCNQ2 inh. KCNQ2-expressing cells, thallium flux; stronger effect = lower value. activity change, negative = inhibition, % at 10 µM. 1,000 tested, 57% active;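 note: 0% = vehicle wells and values are ratio percent relative to vehicle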
KCNQ1 spec: human KCNQ1 activity in KCNQ2 inhibitor specificity screen; activity change, negative = inhibition, % at 10 µM; AID 493026; shares compounds with KCNQ2 inh; KCNQ1-expressing cells, FluxOR thallium flux fluorescence; stronger effect = lower value; 1,000 tested, 15% active;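 active = activity change at least 3 SD of negative controls below their mean in both duplicate wells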;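 note: CHO cells stably transfected with KCNQ1 and depolarized by potassium stimulus; peak minus minimum fluorescence over baseline after thallium addition; 0% = vehicle negative control and -100% = blank without thallium stimulus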
Target sequence (P51787 whole entry, looked up): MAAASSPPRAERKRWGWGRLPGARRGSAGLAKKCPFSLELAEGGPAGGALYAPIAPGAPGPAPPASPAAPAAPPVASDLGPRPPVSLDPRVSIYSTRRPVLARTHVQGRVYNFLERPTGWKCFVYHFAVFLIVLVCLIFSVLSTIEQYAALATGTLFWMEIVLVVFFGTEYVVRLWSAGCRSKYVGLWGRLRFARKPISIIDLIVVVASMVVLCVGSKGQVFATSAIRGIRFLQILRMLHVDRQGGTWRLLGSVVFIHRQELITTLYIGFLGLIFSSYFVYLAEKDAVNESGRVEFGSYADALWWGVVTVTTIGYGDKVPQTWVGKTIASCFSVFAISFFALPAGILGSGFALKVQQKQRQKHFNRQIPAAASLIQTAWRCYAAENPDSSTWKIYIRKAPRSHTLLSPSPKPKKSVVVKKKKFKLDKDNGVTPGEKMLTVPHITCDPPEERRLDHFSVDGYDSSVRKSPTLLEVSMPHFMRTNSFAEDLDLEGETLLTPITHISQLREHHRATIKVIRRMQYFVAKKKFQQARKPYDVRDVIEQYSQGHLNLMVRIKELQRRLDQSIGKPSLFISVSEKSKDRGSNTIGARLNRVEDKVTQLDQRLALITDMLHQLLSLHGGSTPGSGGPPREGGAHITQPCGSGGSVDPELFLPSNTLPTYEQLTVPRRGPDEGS
CHO parental ctr: counter-screen for KCNQ2 inhibitors: effect in parental CHO cells. shares compounds with KCNQ2 inh. thallium flux counter-screen; stronger effect = lower value. activity change, % at 10 µM. 1,000 tested, 14% active;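 note: 0% = vehicle negative controls with stimulus buffer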
KCNQ2 patch conf: rat KCNQ2 inhibition confirmed by electrophysiology | KCNQ2-expressing cells, automated patch clamp current | 550 tested, 49% active | calls only at 10 µM | AID 588531 | shares compounds with KCNQ2 inh
Starred values were filed as active, the others as inactive; i = inactive; / = no result given; + = active, no number. In the library only some 1.6% were active in any assay of this set; here they are far more common. Unless noted, the rule behind the calls is not given here.

SMILES	KCNQ2 pot	KCNQ2 inh	KCNQ2 block conf	KCNQ1 spec	CHO parental ctr	others
COC(=O)CC1COc2ccccc2N1C(=O)c1ccc(C(C)(C)C)cc1 (stereo not given)	-6.81	-6.81*	-29.0%*	i	i	KCNQ2 patch conf=+
CS(=O)(=O)N(CC(=O)Nc1cc(Cl)ccc1Cl)c1ccccc1	1.86	i	/	/	/
CN1CCCN(C(=O)c2cccc3ccccc23)CC1	0.99	i	/	/	/
C=CCn1c(NCc2cc(Cl)ccc2O)nc2ccccc21	/	i	/	/	/
Oc1oc(-c2ccccc2)nc1C=Nc1cccc2ccccc12	-8.69	-8.69*	i	i	i
COc1ccc(-c2sc(Nc3ccc(F)c(F)c3F)nc2CCC(=O)NN)cc1	/	i	/	/	/
CCOc1ccc(C(C(=O)NC(C)(C)C)N(CCOC)C(=O)CCC(=O)Nc2ccccn2)cc1 (stereo not given)	2.33	i	/	/	/
COc1ccccc1N1CCN(C(=O)CSc2ncnc3scc(-c4ccccc4)c23)CC1	/	i	/	/	/
CCc1noc(C)c1C(=O)Nc1ccc(-c2nnc3n2CCCCC3)cc1	3.27	i	/	/	/
Clc1ccc(CSc2ccc(-c3ccccn3)nn2)cc1	/	i	/	/	/
Cc1cc(C)nc(NC(=O)c2cc(-c3ccc4c(c3)OCO4)nc3ccccc23)c1	-7.73	-7.73*	-31.5%*	i	i	KCNQ2 patch conf=+
NC1=NC(=O)C2(COC(c3cccnc3)OC2)S1 (stereo not given)	0.51	i	/	/	/
O=C(OCC(=O)N1c2ccccc2Sc2ccccc21)C1CC(=O)N(Cc2ccco2)C1 (stereo not given)	/	i	/	/	/
Cn1nc(C(F)(F)F)c2cc(NC(=O)OCc3ccc(F)cc3)sc21	4.4	i	/	/	/
CCN(CC)CCC(=O)c1ccc(F)cc1	-8.97	-8.97*	-36.0%*	i	i	KCNQ2 patch conf=i
CNC(=O)c1ccc(-c2sc3nc(N4CCOCC4)c4c(c3c2N)CCCC4)o1	-9.53	-9.53*	-22.0%*	i	i	KCNQ2 patch conf=i
CCOC(=O)C1(Cc2ccccc2)CCCN(Cc2ccc(OCCO)cc2)C1 (stereo not given)	0.09	i	/	/	/
NC(=O)COC(=O)/C=C/c1cccc(Br)c1	0.07	i	/	/	/
CC(=O)c1cccc(NC(=O)Nc2ccc3c(c2)N(C)C(=O)CS3)c1	-8.48	-8.48*	-44.0%*	-34.5%*	-29.0%*	KCNQ2 patch conf=i
NC(=O)C1CCCN(CC(O)COCc2ccc(Cl)cc2)C1 (stereo not given)	/	i	/	/	/
CCCCN(C)C(=O)c1cn(C)c2ccc(S(=O)(=O)N3CCC(C)CC3)cc2c1=O	/	i	/	/	/
CCOC(=O)COc1c(OC)cc(Cl)cc1C1Nc2ccccc2C(=O)N1c1cccc(C)c1 (stereo not given)	-10	-10*	i	i	i
CC(C)(C)c1ccc(S(=O)(=O)NCCc2ccncc2)cc1	/	i	/	/	/
O=C(Cc1ccc(S(=O)(=O)N2CCOCC2)s1)NCCOc1ccccc1	/	i	/	/	/
COc1cccc(C(=O)Nc2cccc3ccccc23)c1	/	i	/	/	/
SMILES	KCNQ2 pot	KCNQ2 inh	KCNQ2 block conf	KCNQ1 spec	CHO parental ctr	others
CCOC(=O)N1CCN(C(=O)c2cc(COc3cccc(C(F)(F)F)c3)on2)CC1	0.66	i	/	/	/
CC1(C)C(=O)OC(c2ccc([N+](=O)[O-])cc2)C(C)(C)C1=O (stereo not given)	/	i	/	/	/
Cc1nc(N(C)Cc2ccccc2)c2nnn(Cc3ccccc3)c2n1	/	i	/	/	/
CCN(c1ccccc1)c1nc(C#N)nc(N(CC)c2ccccc2)n1	-6.69	-6.69*	-29.5%*	i	i	KCNQ2 patch conf=i
CCCOC(=O)C1C2C=CC(C3CC23)C1C(=O)OCC(=O)c1ccccc1 (stereo not given)	-9.45	-9.45*	i	i	i
CCn1c(C)c(C)c2cc(C(=O)N3CCN(c4ccccc4)CC3)ccc21	-6.88	-6.88*	i	i	i
Cc1ccc(C)c(N=C2CCCN2Cc2ccccc2)c1C#N	-7.29	-7.29*	i	i	i
COc1ccc(Cn2ccnc2SCC(=O)Nc2ccccc2OC)cc1	-6.08	-6.08*	/	/	/
Cc1c(NC(=S)NC(=O)c2sc3ccccc3c2Cl)cccc1C(=O)O	0.24	i	/	/	/
Cc1cccnc1Nc1nc(-c2ccc(O)cc2)cs1	/	i	/	/	/
COc1cc(NC(=O)c2cc3cccc(OC)c3o2)cc(C(=O)Nc2cccc(C(F)(F)F)c2)c1	-7.64	-7.64*	i	i	i
Cc1ccccc1C(=O)Oc1cccc(Nc2ncnc3ccccc23)c1	-9.62	-9.62*	i	i	i
COC(=O)/C(=C\C(=O)c1ccccc1)Nc1cccc(C(F)(F)F)c1	-7.82	-7.82*	i	i	i
Cc1ccc(S(=O)(=O)N(CC(=O)NCCC2=CCCCC2)Cc2ccccc2F)cc1	-7	-7*	i	i	i
CC(C)N1CCC(N2CCN(C/C=C/c3ccccc3)CC2CCO)CC1 (stereo not given)	/	i	/	/	/
O=C(CSc1nc2ccccc2c(=O)n1NC(=O)c1ccccc1)c1ccc(Cl)cc1	-10.2	-10.2*	-30.0%*	i	i	KCNQ2 patch conf=+
CCCCC1(CO)C(=O)N(c2ccccc2)N(c2ccccc2)C1=O	0.29	i	/	/	/
COc1ccc(-c2cc(C(=O)N3CCCC3)c3ccccc3n2)cc1	/	i	/	/	/
COC(=O)C(NC(=O)C(NC(=O)C1CCC(C)CC1)C(C)C)C(C)C (stereo not given)	0.01	i	/	/	/
COc1ccccc1NS(=O)(=O)c1ccc(-c2cnc(C3CC3)o2)cc1	/	i	/	/	/
O=C(Cc1ccc(Cl)cc1)NCc1ccccc1Cl	/	i	/	/	/
Cc1nn(-c2ccccc2)c2ncc(C(=O)c3cc(Cl)ccc3O)cc12	/	i	/	/	/
COc1ccc(CCNC(=O)c2cc(-c3ccco3)nc3ccccc23)cc1	-8.16	-8.16*	-27.0%*	i	i	KCNQ2 patch conf=+
O=C(NCCc1nc(-c2ccccc2Cl)no1)C1CCCCC1	/	i	/	/	/
CCCCN(C)CC(O)Cn1cc(/C=C/C(=O)c2ccc(C)cc2)c2ccccc21 (stereo not given)	-9.65	-9.65*	i	i	i
SMILES	KCNQ2 pot	KCNQ2 inh	KCNQ2 block conf	KCNQ1 spec	CHO parental ctr	others
Cc1cccc(N2C(=O)/C(=C\c3ccc(C(=O)O)cc3)c3ccccc3C2=O)c1	-9.14	-9.14*	-19.5%*	i	i	KCNQ2 patch conf=i
COc1cc(OC)cc(C(=O)N(Cc2nc(-c3cccc(C)c3)no2)C(C)C)c1	/	i	/	/	/
O=[N+]([O-])c1ccccc1CCc1cnc(Cl)s1	0.25	i	/	/	/
Cc1nn(C)cc1NC(=O)CC12CC3CC(CC(C3)C1)C2	2.06	i	/	/	/
Cc1nnsc1S(=O)c1ccc(F)cc1 (stereo not given)	0.41	i	/	/	/
Cc1ccc2[nH]c(=O)c3cc(C(=O)N(C)c4ccccc4C)sc3c2c1	/	i	/	/	/
COC(=O)c1ccc(NS(=O)(=O)c2cc3c4c(c2)CCC(=O)N4CCC3)cc1	0.65	i	/	/	/
